The source of these data is PubChem BioAssay AID2472 (National Center for Advancing Translational Sciences (NCATS), 2010).

“And” between values parts separate entries of the source, which are not always exact repeats. Identical values can stand only once. Screen size: about 290,000 compounds; about 2,000 (0.69%) were called active. The sample holds actives, similar compounds and a random draw of the others, so the mix is not that of the screen. Unmarked numbers belong to inactive results. Rule as the data show it: active = activity change below about -30%; inactive = the rest, inconclusive results apart.
% is scaled to controls: 0 for no effect and ±100 for the full control effect.

This test in a line: qHTS Assay for Inhibitors of Fructose-1,6-bisphosphate Aldolase from Giardia Lamblia: Coupling assay counterscreen. The settings on record: coupling enzyme system counterscreen, AmpLite Red fluorescence; at 58.2 µM (top of the series). From the text:
MLPCN Grant: MH085699-01 Assay Provider: Osnat Herzberg, University of Maryland NCGC Assay Overview: The objective of this project is to obtain compounds that inhibit Giardia lamblia growth. G. lamblia is a human pathogen which afflicts impoverished nations; it is the most common cause of outbreaks of diarrhea in the United States. During the course of our study of potential drug targets in Giardia, we have identified the Class II (Zn2+ functions in electrophilic catalysis) fructose-1,6-bisphosphate aldolase (FBPA) as an excellent candidate for drug targeting. FBPA is a key glycolytic pathway enzyme, essential for G. lamblia survival. The human FBPA belongs to the Class I aldolases, which have a different substrate binding site structure and a radically different catalytic mechanism (employing a lysine-Schiff base intermediate). Therefore, affinity-based or mechanism-based inhibitors of the Giardia FBPA are expected not to interfere with the catalytic function of the human FBPA. A glyceraldehyde-3-phosphate dehydrogenase/triose phosphate isomerase/NAD/arsenate coupled assay was adapted to the 1536-well HTP format for use in the primary screen. This was done by coupling it to a diaphorase/resazurin/resorufin reaction that can be monitored by fluorescence (excitation, 544 nm; emission, 590 nm). Compounds identified in this screen will be further evaluated by coupling the […]/triose phosphate isomerase/NADH assay to a phenazine methosulfate/tetranitroblue tetrazolium color reaction. False positives due to the dehydrogenases and diaphorase inhibition will be eliminated, and selectivity assay will triage inhibitors of mammalian triose phosphate isomerase and the Class I FBPA. G. lamblia FBPA inhibitors identified by the in vitro analyses will be examined for growth inhibition of Giardia trophozoites, and for cytotoxicity in human cells. This assay specifically addresses whether activity observed in the primary screen (AID 2451) is related to inhibition of the coupling assay used, as opposed to inhibition of aldolase. Actives in this assay are considered inconclusive for activity against aldolase.
NCGC Assay Protocol: Step,Parameter,Value,Description 1,Coupling enzyme reagent,2 uL,glyceraldehyde-3-phosphate 2,Compound,23 nL,3.68 nM-57.5 uM final concentration 3,Time,10 min,RT Incubation 4,Substrate/detection Reagent,2 uL,Substrate + enzyme coupling system + AmpLite Red kit 5,Time,20 min,RT Incubation 6,Detector,525 nm/598 nm (Fluorescence),ViewLux Fluorescence Read (Read 1) Notes: 1,Medium-binding black solid-bottom Kalypsys plates. FRD or Kalypsys dispenser. 2,Compound Library (10 mM ,1:5 dilution). Pin-transferred for a [final] range of 3.68 nM-57.5 uM. 3,RT incubation 4,FRD or Kalypsys dispenser, 2 uL of reaction mixture. Bottle kept at 4C and covered in foil to protect from light. 5,RT incubation 6,ViewLux Protocol 1194; Excitation filter wheel A (525/20 Pol; BODIPY TMR FP), Emission filter wheel B (598/25 S; BODIPY TMR FP S). Keywords: Fructose-bisphosphate aldolase, FBPA , Giardia lamblia , Giardia, HTS, Inhibitors
For orientation: qHTS replaces the single test concentration by a dilution series.
`Cc1cc(CNC(=O)C2CCC(=O)N(CCc3ccc(Cl)cc3)C2)no1` (centres undefined): the activity change, negative = inhibition is 2.61%.

For the compound `CCOC(=O)CCc1c(C)c(C#N)c2[nH]c3ccccc3n2c1=O`, the activity change, negative = inhibition was -41.6% (active).

Take `CCC(=O)Nc1ccc2nn(-c3ccc(F)cc3)nc2c1`: the activity change, negative = inhibition is 0.799%.

As to `Cc1c(Cl)cccc1NC(=O)NCc1ccc(C)n1C`, the activity change, negative = inhibition is 0.306%.

Consider `O=[N+]([O-])c1ccc(Sc2n[nH]c(-c3ccco3)n2)nc1`, for which the activity change, negative = inhibition is 3.58%.

With `COC(=O)CC1c2ccccc2C(Cc2ccc(OC)cc2)=C(C)N1C(=O)OC` (centres undefined), the activity change, negative = inhibition was -0.16%.

Consider `COc1ccc(C2Nc3ccccc3C(=O)N2c2ccc(F)cc2)cc1Cn1nnc2ccccc21` (centres undefined), for which the activity change, negative = inhibition was 2.84%.

Consider `COc1ccc(OC)c(-n2cc3c(=O)n(C)c(=O)n(C)c3c2)c1`, for which the activity change, negative = inhibition was -33.3% (active).

On to `CN1CCN(/N=C2/C(=O)Nc3ccc([N+](=O)[O-])cc32)CC1`, for which the activity change, negative = inhibition is -19.1%.

In the case of `O=[N+]([O-])c1ccc(C=Nc2ccc(Cl)cc2Cl)s1`, the activity change, negative = inhibition was -32% (active).

With `CCN(CC)c1ccc2cc(C(N)=O)/c(=N\NC(=O)c3ccncc3)oc2c1`, the activity change, negative = inhibition was -7.4%.

Regarding `Cc1[nH][nH]c(=O)c1C(c1ccc(-c2ccc(Cl)cc2)o1)c1c(C)[nH][nH]c1=O`, the activity change, negative = inhibition was -48.6% (active).

Take `C=CCOc1ccccc1/C=N/NC(=O)Cc1ccccc1`: the activity change, negative = inhibition was 3.68%.

Take `COc1ccc2cc1Oc1ccc(cc1)C[C@H]1c3cc(c(OC)cc3CCN1C)Oc1c(O)c(OC)cc3c1[C@H](C2)N(C)CC3`: the activity change, negative = inhibition was 3.01%.

As for `C=CCn1cc(Cl)cc(C(=O)Nc2ccccc2)c1=O`, the activity change, negative = inhibition is 0.816%.

Take `Cc1cc(C)c(/C=C2\C(=O)Nc3ccccc32)[nH]1`: the activity change, negative = inhibition was -3.49%.

`CCCCN1C(=O)/C(=C(/C#N)C(N)=O)c2ccccc21`: the activity change, negative = inhibition is -19.4%.

For the compound `CC(C)CNC(=S)NC(=O)c1ccc(Cl)cc1`, the activity change, negative = inhibition is -5.21%.

As for `COC(=O)CCCC1=CC2=CC(=O)C(C)(OC(=O)c3cccs3)C(=O)C2=CN1CC1CC1` (centres undefined), the activity change, negative = inhibition was -36.8% (active) and -32.4% (active).

As for `COc1ccc(Br)cc1C1C2C=CCC(C)C2C(=O)N1Cc1ccccc1` (centres undefined), the activity change, negative = inhibition was 4.05%.

As to `COc1ccc(-c2c3c(=O)n(C)c(=O)n(C)c3cn2NC(C)=O)cc1`, the activity change, negative = inhibition was -2.71%.

For `CN(C)c1ccc(-c2nc(NCCN3CCOCC3)c3ccccc3n2)cc1`, the activity change, negative = inhibition was -0.456%.

Regarding `N#Cc1c(N2CCCCC2)nc(N)c2c(N)nc(SCC(=O)O)cc12`, the activity change, negative = inhibition is -31.7% (active).

In the case of `O=C(Nc1cccc([N+](=O)[O-])c1)N1CCc2ccccc2C1`, the activity change, negative = inhibition was -5.24%.

On to `COC(=O)C/C=C/[C@@H](C)[C@H](NC(=O)OCC(Cl)(Cl)Cl)c1ccccc1`, for which the activity change, negative = inhibition was -1.95%.

As for `Cc1cc(C)c(C2C3=C(Nc4c2c(C)nn4-c2ccccn2)c2ccccc2C3=O)c(C)c1` (centres undefined), the activity change, negative = inhibition was -0.679%.

Consider `COc1ccc(C2=Nn3c(nnc3-c3ccccc3O)SC2)cc1`, for which the activity change, negative = inhibition is -2.11%.

On to `COc1cccc(CC2(CO)CCCN(CC3=Cc4cc(OC)ccc4OC3)C2)c1` (centres undefined), for which the activity change, negative = inhibition is -1.06%.

For `Cc1ccc(OCCOCCOc2ccc(Br)cc2/C=N\NC(=O)c2ccncc2)cc1`, the activity change, negative = inhibition is -5.74%.

For `COc1ccc2[nH]cc(CCNc3ncnc4ccc(-c5ccccc5CN(C)C)cc34)c2c1`, the activity change, negative = inhibition was -1.31%.

In the case of `O=C(O)c1cc(S(=O)(=O)NC2CCCc3ccccc32)ccc1O` (centres undefined), the activity change, negative = inhibition was 20.1%.

As to `CCN(CC)c1ccc(C(=O)Nn2c(C)nc3ccccc3c2=O)cc1`, the activity change, negative = inhibition was 2.59%.

Take `COc1c(O)ccc2c1CN1CCc3cc4c(cc3C1C2)OCO4` (centres undefined): the activity change, negative = inhibition is -31.7% (active).

With `CCN1CCN(c2sc(S(C)(=O)=O)nc2S(=O)(=O)c2ccc(Cl)cc2)CC1`, the activity change, negative = inhibition was 1.03%.

`Cn1c(-c2ccco2)nc2cc3ccccc3cc21`: the activity change, negative = inhibition is -10.1%.

As for `COC(=O)C1=C(C(=O)OC)[C@@H]2N(C)c3ccccc3[C@@]23C[C@@H](C(=O)OC)N(S(=O)(=O)c2cccs2)C3=N1`, the activity change, negative = inhibition was -0.105%.

In the case of `Cc1ccc(-c2c3c(=O)n(C)c(=O)n(C)c3cn2-n2cnnc2)cc1`, the activity change, negative = inhibition is 1.01%.

For the compound `O=C1C[C@@H](c2ccc3ccccc3c2)N1S(=O)(=O)c1ccccc1[N+](=O)[O-]`, the activity change, negative = inhibition is 11.1%.

In the case of `CN(C)c1ccc(NC(=O)CSc2n[nH]c(-c3ccco3)n2)cc1`, the activity change, negative = inhibition was 0.0598%.

With `CC(C)Cn1c(N)c(C(=O)NCc2cccs2)c2nc3ccccc3nc21`, the activity change, negative = inhibition is -45.5% (active).

For the compound `CN(CCC(=O)Nc1cc(S(=O)(=O)N(C)C)ccc1Cl)CC(=O)Nc1ccc(F)cc1`, the activity change, negative = inhibition is 0.642%.

`O=S(=O)(Nc1ccc2cn[nH]c2c1)c1ccccc1`: the activity change, negative = inhibition was -8.07%.

For `CC1(OC(=O)CCc2ccccc2)C(=O)C=C2C=C(c3ccc(C#N)cc3)N(CCc3ccccn3)C=C2C1=O` (centres undefined), the activity change, negative = inhibition is -28.3% and -0.189%.

`C=CCn1c(N)c(S(=O)(=O)c2cccs2)c2nc3ccccc3nc21`: the activity change, negative = inhibition was -35.3% (active).
